Experimental data as given in PubChem BioAssay (EPA / NIEHS).
Records with an inconclusive call do not appear. The source made the active and inactive calls. Rule for the calls, unless noted: active = hit-call score of the fitted dose curve at least 0.9, where 1 is the maximum; inconclusive = response in the unintended direction; inactive = score below 0.9.

Key:
[1] = TOX21_p53_BLA_p4_viability: Viability Assessment in the Tox21 HCT-116 p53 Agonism Beta-lactamase Assay, Phase 4 (AID 2283597);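 note: hits lower the luminescence signal meaning cytotoxicity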
Procedure, shortened: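 We seeded HCT116 p53 reporter cells at 4000/well and waited 5 h. We then added compounds in DMSO at a 217-fold dilution and incubated for 16 h. Viability was read as CellTiter-Glo luminescence after 30 min at RT.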

[2] = TOX21_p53_BLA_p5_viability: Viability Assessment in the Tox21 HCT-116 p53 Agonism Beta-lactamase Assay, Phase 5 (AID 2283600)
Procedure, shortened: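 Compounds, pinned from DMSO at 217-fold dilution, were left on the cells for 16 h. The viability endpoint was ATP content measured by CellTiter-Glo luminescence, where falling signal reflects cytotoxicity.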

[3] = molecular target: Cellular tumor antigen p53 (Homo sapiens) (UniProt P04637); assay: TOX21_p53_BLA_p4_ratio: Tox21 HCT-116 p53 Agonism Beta-lactamase Assay, Ratio, Phase 4 (AID 2283601)
Procedure, shortened: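 HCT116 cells carrying an inducible beta-lactamase reporter were plated at 4000 cells/well, rested 5 h, then exposed to compounds in DMSO (217-fold dilution) for 16 h at 37C. CCF4-AM substrate was loaded 2 h at room temperature; 460/530 nm emission ratio scored gain-of-signal versus DMSO.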

[4] = Tanguay_ZF_120hpf_MORT_legacy: (Legacy) Oregon State University Tanguay Lab 120 Hour Post-fertilization zebrafish Assay for Mortality (AID 2283633)
Procedure, shortened: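 Brightfield scoring of embryo death (binary) at 24 and 120 hpf; static exposure 6–120 hpf, 28C, sealed and foil-covered. Pronase-dechorionated 5D wild-type larvae, single embryo per well. DMSO 0.64% v/v; trimethyltin chloride 5uM positive control.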

[5] = Tanguay_ZF_120hpf_YSE_legacy: (Legacy) Oregon State University Tanguay Lab 120 Hour Post-fertilization zebrafish Assay for Yolk Sac Edema (AID 2283634);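 for AC50: actives raise the incidence of yolk sac edema above the DMSO baseline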
Procedure, shortened: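 Binary brightfield scoring of yolk sac edema at 120 hpf; DMSO baseline, gain-of-signal fitting. Dechorionated 5D larvae, one per well, static exposure 6–120 hpf, 28C, 0.64% DMSO. Dead embryos not scored.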

[6] = Tanguay_ZF_120hpf_AXIS_legacy: (Legacy) Oregon State University Tanguay Lab 120 Hour Post-fertilization zebrafish Assay for Body Axis Malformation (AID 2283635);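 for AC50: potency for an increased fraction of larvae scored with body axis malformation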
Procedure, shortened: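 Embryos: 5D wild-type, pronase-dechorionated 4 hpf; static exposure 6–120 hpf, 28C, sealed, dark, 1 embryo/well, 0.64% DMSO. 120 hpf axis malformation scored present/absent; dead embryos excluded. Analysed as gain of signal vs DMSO.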

[7] = Tanguay_ZF_120hpf_EYE_legacy: (Legacy) Oregon State University Tanguay Lab 120 Hour Post-fertilization zebrafish Assay for Eye Malformation (AID 2283636)
Procedure, shortened: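 Dechorionated wild-type Tropical 5D zebrafish embryos were exposed statically from 6 hpf, one per well, to 120 hpf at 28C in sealed, foil-covered plates with 0.64% DMSO. Eye malformation was scored present/absent by brightfield microscopy against DMSO controls.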

[8] = Tanguay_ZF_120hpf_SNOU_legacy: (Legacy) Oregon State University Tanguay Lab 120 Hour Post-fertilization zebrafish Assay for Snout Malformation (AID 2283637)
Procedure, shortened: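 Tropical 5D wild-type zebrafish embryos, dechorionated with pronase at 4 hpf, were exposed singly from 6 hpf to 120 hpf statically at 28C in 0.64% DMSO. Snout malformation was scored present/absent by brightfield microscopy, fitted against DMSO.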

[9] = Tanguay_ZF_120hpf_JAW_legacy: (Legacy) Oregon State University Tanguay Lab 120 Hour Post-fertilization zebrafish Assay for Jaw Malformation (AID 2283638);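 for AC50: active means more embryos with jaw malformation than DMSO controls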
Procedure, shortened: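 Binary jaw-malformation calls at 120 hpf by brightfield imaging; DMSO (0.64% v/v) = baseline. Embryos: 5D wild-type, pronase-dechorionated, one per well from 6 hpf, static exposure, 28C, sealed, dark.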

[10] = Tanguay_ZF_120hpf_PE_legacy: (Legacy) Oregon State University Tanguay Lab 120 Hour Post-fertilization zebrafish Assay for Pericardial Edema (AID 2283640);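 for AC50: potency for increased incidence of pericardial edema versus DMSO baseline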
Procedure, shortened: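 Static waterborne exposure, 5D wild-type embryos, 28C, to 120 hpf; final DMSO 0.64% (vol/vol). Binary PE call at 120 hpf by brightfield; fitted upward vs DMSO baseline. 5uM trimethyltin chloride as positive control.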

[11] = Tanguay_ZF_120hpf_BRAI_legacy: (Legacy) Oregon State University Tanguay Lab 120 Hour Post-fertilization zebrafish Assay for Brain Malformation (AID 2283641)
Procedure, shortened: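 Read-out: binary brain morphology call at 120 hpf (brightfield), fitted in gain-of-signal direction vs DMSO. Wild-type Tropical 5D embryos, static exposure, 28C, 0.64% DMSO final; 5uM trimethyltin chloride as positive control.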

[12] = Tanguay_ZF_120hpf_SOMI_legacy: (Legacy) Oregon State University Tanguay Lab 120 Hour Post-fertilization zebrafish Assay for Somite Malformation (AID 2283647)
Procedure, shortened: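 Binary brightfield scoring of somite defects at 120 hpf in 5D wild-type larvae; one dechorionated embryo per well, static exposure from 6 hpf, 28C, sealed and dark. Final DMSO 0.64%; trimethyltin chloride 5uM positive control.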

[13] = Tanguay_ZF_120hpf_PFIN_legacy: (Legacy) Oregon State University Tanguay Lab 120 Hour Post-fertilization zebrafish Assay for Pectoral Fin Malformation (AID 2283648);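 note: each larva judged yes or no for fin defect by brightfield with dead larvae skipped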
Procedure, shortened: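 Tropical 5D wild-type embryos, dechorionated with pronase at 4 hpf, were placed singly in wells at 6 hpf and statically exposed until 120 hpf at 28C, sealed and dark, with 0.64% (vol/vol) final DMSO; pectoral fin malformation scored present/absent.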

[14] = Tanguay_ZF_120hpf_PIG_legacy: (Legacy) Oregon State University Tanguay Lab 120 Hour Post-fertilization zebrafish Assay for Pigmentation Malformation (AID 2283650)
Procedure, shortened: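 Tropical 5D wild-type zebrafish embryos, dechorionated with pronase at 4 hpf, were exposed singly from 6 hpf to 120 hpf statically at 28C in sealed, dark plates with 0.64% DMSO; pigmentation scored present/absent by brightfield microscopy, fitted against DMSO.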

[15] = Tanguay_ZF_120hpf_CIRC_legacy: (Legacy) Oregon State University Tanguay Lab 120 Hour Post-fertilization zebrafish Assay for Circulatory Malformation (AID 2283651)
Procedure, shortened: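 Read-out: presence or absence of circulatory malformation at 120 hpf, scored by brightfield microscopy, fitted in the gain-of-signal direction against DMSO baseline. Wild-type 5D larvae were exposed from 6 hpf after enzymatic chorion removal.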

[16] = molecular target: Cellular tumor antigen p53 (Homo sapiens) (UniProt P04637); assay: TOX21_p53_BLA_p3_ratio: Tox21 HCT-116 p53 Agonism Beta-lactamase Assay, Ratio, Phase 3 (AID 2283596)
Procedure, shortened: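 HCT116 p53-bla cells (4000/well) given compound in DMSO (217-fold dilution) after 5 h, incubated 16 h at 37C. CCF4-AM substrate 2 h at room temperature; 460/530 nm emission ratio, gain fitted against DMSO.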

[17] = molecular target: Cellular tumor antigen p53 (Homo sapiens) (UniProt P04637); assay: TOX21_p53_BLA_p5_ratio: Tox21 HCT-116 p53 Agonism Beta-lactamase Assay, Ratio, Phase 5 (AID 2283599)
Procedure, shortened: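 HCT-116 cells carrying a p53-inducible beta-lactamase reporter were seeded at 4000 cells/well and dosed after 5 h with compound in DMSO (217-fold dilution). After 16 h at 37C, CCF4-AM substrate was added for 2 h, and the 460/530 nm emission ratio was scored as gain-of-signal versus DMSO.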

[18] = Tanguay_ZF_120hpf_CFIN_legacy: (Legacy) Oregon State University Tanguay Lab 120 Hour Post-fertilization zebrafish Assay for Caudal Fin Malformation (AID 2283649)
Procedure, shortened: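 Dechorionated 5D wild-type zebrafish, static exposure 6–120 hpf, 28C, sealed and dark, 0.64% v/v DMSO final. Binary fin-malformation call at 120 hpf, brightfield; gain of signal vs DMSO baseline.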

[19] = Tanguay_ZF_120hpf_OTIC_legacy: (Legacy) Oregon State University Tanguay Lab 120 Hour Post-fertilization zebrafish Assay for Otic Vesicle Malformation (AID 2283639)
Procedure, shortened: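 Embryos from 5D wild-type adults exposed in plates; DMSO 0.64% v/v final. Sealed, light-protected, 28C, static to 120 hpf. Otic vesicle malformation recorded as binary endpoint; gain-of-signal fitted vs DMSO.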

[20] = read-out: kallikrein-3 (KLK3), KLK3 (gene 354); assay: LTEA_HepaRG_KLK3: Life Technologies and Expression Analysis (LTEA) Assay for kallikrein-3 (KLK3) using HepaRG (AID 2283652; active = hit-call score of the fitted dose curve at least 0.9, where 1 is the maximum; inactive = score below 0.9); conditions: mRNA level, 48 h; actives raise or lower the signal
Procedure, shortened: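 Differentiated human HepaRG cells in serum-free induction medium exposed 48 h in duplicate, eight-point half-log series from 100 uM in 0.5% DMSO. KLK3 mRNA by qRT-PCR, normalised to ACTB, GAPDH, POLR2A; bidirectional fit versus DMSO.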

Measured: AC50

Cellular tumor antigen p53 (Homo sapiens), sequence (P04637 whole entry, looked up): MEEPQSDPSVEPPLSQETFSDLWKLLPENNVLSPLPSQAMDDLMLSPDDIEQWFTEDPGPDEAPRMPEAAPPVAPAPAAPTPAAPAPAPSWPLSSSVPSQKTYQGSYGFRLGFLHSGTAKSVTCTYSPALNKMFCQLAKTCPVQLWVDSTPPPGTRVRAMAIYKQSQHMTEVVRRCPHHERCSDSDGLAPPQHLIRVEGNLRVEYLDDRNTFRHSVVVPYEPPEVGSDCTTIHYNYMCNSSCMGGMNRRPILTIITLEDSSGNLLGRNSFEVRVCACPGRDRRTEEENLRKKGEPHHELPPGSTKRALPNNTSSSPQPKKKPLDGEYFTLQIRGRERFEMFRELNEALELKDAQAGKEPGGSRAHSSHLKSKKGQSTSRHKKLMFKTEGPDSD

O=C(Nc1ccccc1-c1ccc(Cl)cc1)c1cccnc1Cl
not listed: [16] | [17] | [18] | [19] | [20]
inactive: all other assays above

Clc1cccc(C(Cl)(Cl)Cl)n1
not listed: [3] | [10] | [14] | [18] | [19] | [20]
inactive: all other assays above

C=CCOC(=O)C(C)(C)OC(=O)c1cc(-n2c(=O)cc(C(F)(F)F)n(C)c2=O)ccc1Cl
not listed: [3] | [12] | [16] | [19] | [20]
inactive: all other assays above

COc1ccc(-c2ccccc2)cc1NNC(=O)OC(C)C
not listed: [3] | [16] | [19] | [20]
inactive: all other assays above

Nc1c(Cl)c(Cl)nc(C(=O)O)c1Cl
not listed: [3] | [5] | [6] | [7] | [8] | [12] | [17] | [18]
inactive: all other assays above

CC(C)NC(=O)N1CC(=O)N(c2cc(Cl)cc(Cl)c2)C1=O
not listed: [18] | [19] | [20]
inactive: all other assays above

Cc1cc(C)nc(Nc2ccccc2)n1
not listed: [3] | [6] | [19] | [20]
inactive: all other assays above

CSC(=O)c1c(C(F)F)nc(C(F)(F)F)c(C(=O)SC)c1CC(C)C
not listed: [3] | [14] | [17] | [20]
inactive: all other assays above

CNC(=O)N(C)c1nnc(C(C)(C)C)s1
not listed: [5] | [6] | [16] | [17] | [18] | [19] | [20]
inactive: all other assays above

CCCCOCN(C(=O)CCl)c1c(CC)cccc1CC
active: [1] 67.9 µM | [3] 66 µM
not listed: [15] | [16] | [17] | [18] | [20]
inactive: all other assays above

CN/C(=N\[N+](=O)[O-])NCc1cnc(Cl)s1
not listed: [3] | [14] | [16] | [17] | [18] | [20]
inactive: all other assays above

CCN(CC)C(=O)C(C)Oc1cccc2ccccc12 (stereo not drawn)
active: [5] 55 µM
not listed: [2] | [3] | [17] | [20]
inactive: all other assays above

CNC(=O)Oc1cccc2ccccc12
not listed: [13] | [14] | [16] | [17] | [20]
inactive: all other assays above

CC1(C)CCC(=Cc2ccc(Cl)cc2)C1(O)Cn1cncn1 (stereo not drawn)
not listed: [3] | [8] | [12] | [14] | [17] | [19] | [20]
inactive: all other assays above

Cn1c(-c2ccccc2)cc(-c2ccccc2)[n+]1C
not listed: [3] | [16] | [17] | [20]
inactive: all other assays above

CC1(C)C(C=C(Cl)Cl)C1C(=O)OC(C#N)c1cccc(Oc2ccccc2)c1 (stereo not drawn)
active: [5] 1.7 µM | [6] 1.23 µM | [7] 1.82 µM | [8] 1.53 µM | [9] 1.66 µM | [10] 1.66 µM | [12] 1.86 µM | [13] 994 nM
inactive: [1] | [2] | [3] | [4] | [11] | [14] | [15]

CC(C)(C)C(=O)C(Oc1ccc(Cl)cc1)n1cncn1 (stereo not drawn)
active: [17] 86 µM | [5] 36.8 µM | [6] 41.3 µM | [8] 34.8 µM | [10] 37.5 µM
not listed: [3] | [4] | [16] | [19] | [20]
inactive: all other assays above
